In the library only some 5.7% were active in any assay of this set; here they are far more common.
NR3A LBD binder: binders of NR3A ligand-binding domain, primary screen, biophysical, differential scanning fluorimetry, uHTS | Glutamate receptor ionotropic, NMDA 3A (GRIN3A) ligand-binding domain | NR3A LBD differential scanning fluorimetry, Tm shift; 0% = protein alone, 100% = glycine-bound protein | Tm shift relative to glycine control, % at 25 µM | actives 2.5% (n = 340,000);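 active means melting temperature shift of at least 10% of the positive control shift, at one fixed dose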
FAS-TE inh: FAS thioesterase domain inhibitors, primary screen, biochemical, fluorescence intensity, uHTS | recombinant FAS-TE, OMFH fluorogenic substrate, fluorescence endpoint | AID 602261, 2012 | actives 0.67% (n = 360,000) | inhibition, % at 15 µM | Fatty acid synthase (Homo sapiens), P49327;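 active means compounds whose normalised, plate-corrected inhibition of enzyme fluorescence in the single-dose primary screen is 50% or more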;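 further: 0% = DMSO with enzyme and 100% = substrate without enzyme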
rCAG RNA binder: binders of r(CAG) RNA repeats, primary screen, biochemical, fluorescence. inhibition, % at 3 µM. actives 1.3% (n = 370,000). r(CAG) RNA repeat, TO-PRO-1 dye displacement fluorescence;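 active means inhibition above the plate cutoff, the mean of all test compounds on that plate plus 3 SD, cut at about 35% in these data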;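 further: 0% = DMSO alone and 100% = 100 µM mitoxantrone as full dye displacement; higher means more dye released from RNA so lower well fluorescence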
Myeloid diff 2: induction of myeloid progenitor differentiation, primary screen, cell-based, flow cytometry, MLPCN library; actives 1% (n = 360,000); AID 624256, 2012; calls only at 10 µM; ER-HoxA9 myeloid progenitors, lysozyme-GFP differentiation;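 active means normalized GFP-positive differentiation at or above the plate's own cutoff, the solvent-only control mean plus 3 SD; inconclusive means no clear call, values can overlap the other calls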;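 further: cells exposed to compound for four days before flow analysis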
MPTP inh: mitochondrial permeability transition pore inhibitors, primary screen, biochemical, isolated mouse mitochondria, absorbance. Ca2+ swelling absorbance, 30 min. inhibition, % at 10 µM. actives 1.4% (n = 360,000);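 active means inhibition of 50% or more, scaled per plate between neutral and stimulator controls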;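 further: 0% = DMSO wells given calcium and 100% = 1 mM EGTA wells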
FAS-TE inh conf: FAS thioesterase domain inhibitors, confirmation, biochemical, fluorescence intensity, single concentration; shares compounds with FAS-TE inh; inhibition, % at 15 µM; AID 624325, 2012; recombinant FAS-TE, OMFH fluorogenic substrate; actives 45% (n = 2,300);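 active means compounds inhibiting the enzyme by at least 50% at 15 µM in any one of the replicates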;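 further: 0% = enzyme with DMSO only and 100% = wells lacking enzyme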
* hit, by the source's call; i = inactive; ? = inconclusive; / = not tested or not shown; + = active, no number.

SMILES | NR3A LBD binder | FAS-TE inh | rCAG RNA binder | Myeloid diff 2 | MPTP inh | FAS-TE inh conf
Cc1cc(N2CCN(C(c3ccccc3)c3ccc(Cl)cc3)CC2)n2ncnc2n1 (stereo not drawn) | -2.1 | 57.7* | 4.3 | i | -3.6 | 20.8
COC(=O)C1=C(C)N(Cc2ccc(C(F)(F)F)cc2)C(=NCc2ccccc2)NC1c1cccc(Cl)c1 (stereo not drawn) | / | / | 6.1 | / | / | /
CC(=O)OC1[C@H](Oc2c(O)c(C)c3c4c2[C@@H](C)CC[C@@H]4[C@@H](C)C[C@@H]3C=C(C)C)OC[C@@H](O)[C@@H]1O (stereo partly drawn) | -3.3 | 11.7 | 4.7 | i | 0.6 | /
COc1ccc(-n2cnc3c(sc4nc(N5CCOCC5)c5c(c43)CCCC5)c2=O)cc1 | -1.2 | 63.3* | -0.9 | i | -3.1 | 5.4
COc1cc(OC)c2c(-c3ccccc3)cc(=O)oc2c1C(CCN1CCCCC1)c1ccc2c(c1)OCO2 (stereo not drawn) | -2.4 | 19.0 | 9.2 | i | 7.4 | /
Cc1cccnc1NC(=O)c1ccc2c(c1)NC(=O)C(C)S2 (stereo not drawn) | -0.1 | -4.0 | 1.9 | i | -1.9 | /
Cc1ccc(-c2cc(C(=O)N/N=C/c3c(C)nn(-c4ccccc4)c3C)n[nH]2)s1 | 14.8* | 1.1 | 8.7 | ? | 0.1 | /
O=C(NCCCCNC(=O)c1ccc(Cl)s1)c1ccc(Cl)s1 | -4.1 | -2.0 | -0.4 | i | 1.7 | /
COc1ccc(NC(=O)CN(c2ccc([N+](=O)[O-])cc2)S(=O)(=O)c2ccccc2)cc1 | 4.1 | 64.1* | 5.0 | i | 6.6 | 73.7*
CN1c2ccccc2C(O)=C(C(=S)Nc2ccccc2)S1(=O)=O | -3.9 | -6.5 | 26.4 | i | -1.2 | /
CCN(Cc1ccccc1)c1ccc(N=Nc2nn(C)c(C)c2[N+](=O)[O-])cc1 | -12.4 | 52.4* | 3.3 | i | 9.7 | 36.3*
Cc1cc(C)c(C(=O)COC(=O)c2cc([N+](=O)[O-])ccc2N2CCOCC2)cc1C | 2.2 | 56.9* | 0.1 | i | -1.3 | 33.5
Cc1[nH]c2ccccc2c1C(=O)/C=C/c1ccccc1Cl | 27.2* | 7.2 | 15.2 | i | 14.2 | /
CC(C)c1ccc(C2NC(=S)NC3=C2C(=O)CC(C)(C)C3)cc1 (stereo not drawn) | 0.8 | -7.0 | 1.4 | i | 1.6 | /
COC(=O)c1cccc(NC(=O)/C=C/c2ccc([N+](=O)[O-])cc2)c1 | -0.7 | 9.5 | 8.0 | i | 5.8 | /
O=C(CN1c2ccccc2Sc2ccccc21)N/N=C/c1ccc([N+](=O)[O-])cc1 | 32.5* | 69.1* | 22.5 | i | 5.6 | 16.1
COc1ccccc1CN1CCNC(=O)C1CC(=O)N(C)C1CCOCC1 (stereo not drawn) | / | -7.5 | 1.7 | i | 0.8 | /
COCC(=O)N[C@H]1C[C@@H]2O[C@H](CO)CC[C@@H]2O[C@@H]1CCc1ccc(-c2ccccc2)cc1 | / | / | -0.4 | / | / | /
Cc1ccc(-n2c(SCC(=O)c3c(N)n(C)c(=O)n(C)c3=O)nc3sc4c(c3c2=O)CCCC4)c(C)c1 | 3.3 | 52.1* | 11.8 | + | 0.4 | 3.0
CCN(CC)C(=O)C1CCCN(c2ccc([N+](=O)[O-])cc2/C=N/NC(=O)c2cccc([N+](=O)[O-])c2)C1 (stereo not drawn) | -4.7 | 77.3* | 4.2 | i | 4.1 | 25.9
Cc1cc(C(=O)N/N=C/c2cc([N+](=O)[O-])ccc2O)c2ccccc2n1 | -20.5 | 76.9* | 6.0 | i | 5.0 | 96.8*
O=C(N/N=C/c1coc2ccc(Cl)cc2c1=O)c1cc(O)cc(O)c1 | -3.8 | 66.6* | 1.3 | i | 2.2 | 41.3
CCn1cc(Br)c(C(=O)Nc2ccc(Cl)cc2Cl)n1 | -5.9 | 20.4 | 1.6 | i | 5.1 | /
COc1ccccc1N1CCN(C(=O)c2ccc(Cn3c(=S)[nH]c4cc5c(cc4c3=O)OCO5)cc2)CC1 | 0.9 | 52.7* | 2.0 | i | -2.3 | 2.1
Cc1cccc(OCCOC(=O)C2CCN(S(=O)(=O)c3ccc(C)c(C)c3)CC2)c1 | 8.7 | 24.9 | 0.3 | i | -0.2 | /
SMILES | NR3A LBD binder | FAS-TE inh | rCAG RNA binder | Myeloid diff 2 | MPTP inh | FAS-TE inh conf
COc1cc(C(=O)N/N=C/c2ccc(OC(=O)c3cccc(C)c3)c(OC)c2)ccc1O | 5.4 | 4.9 | 10.3 | i | 0.2 | /
COc1ccccc1C(=O)COC(=O)c1cc([N+](=O)[O-])ccc1N1CCOCC1 | 1.6 | 68.4* | 0.3 | i | -0.7 | 34.3*
Cc1ccc(N2CC(C(N)=O)CC2=O)cc1 (stereo not drawn) | 1.6 | -3.2 | 2.1 | i | -3.4 | /
O=C(COC(=O)c1cc([N+](=O)[O-])ccc1N1CCOCC1)NCc1ccc(F)cc1 | -0.3 | 88.1* | -4.8 | i | -0.5 | 80.9*
O=C(N/N=C/c1ccc(Br)o1)/C(=C/c1ccc([N+](=O)[O-])cc1)NC(=O)c1ccccc1 | -1.6 | 57.8* | 26.2 | i | 1.2 | 31.6*
Cc1cc(Cl)ccc1NC(=O)CCC(=O)N/N=C/c1cc([N+](=O)[O-])ccc1O | 0.7 | 55.3* | 3.4 | i | 17.1 | 70.4*
O=C(N/N=C/c1ccc(OC(F)F)cc1OC(F)F)NC1CCCCC1 | -27.8 | 22.8 | -5.4 | i | 2.8 | /
COc1ccc(S[C@]2(C(=O)N3CCOCC3)CC(=O)N[C@@H]2c2ccc(OC)cc2)cc1 | / | / | 5.1 | / | / | /
Cc1ccccc1CS(=O)(=O)Cc1ccc(C(=O)Nc2ccc(F)cc2)o1 | / | / | 9.7 | / | / | /
Cc1c(CC(=O)O)c(=O)oc2cc(OCc3ccc(F)cc3F)ccc12 | -1.4 | -2.5 | 14.3 | i | -1.3 | /
O=C(COC(=O)c1cc([N+](=O)[O-])ccc1N1CCOCC1)NCCc1ccccc1 | 15.9* | 78.0* | -7.2 | i | -1.2 | 66.0*
Cc1ccc(-c2csc3nnc(SCC(=O)NCc4ccc5c(c4)OCO5)n23)cc1 | 0.4 | 6.6 | -2.5 | i | -0.2 | /
COc1ccc(Cc2nnc(SCC(=O)N3CCN(c4ccccc4)CC3)o2)cc1 | -2.2 | 2.2 | 1.9 | i | 9.0 | /
Oc1c(Cl)cc(Cl)cc1CNc1ccccn1 | -3.8 | 13.8 | 4.7 | i | 2.0 | /
